Molecules are shown by their SMILES. Compounds without any hit were thinned out: in the full panel of roughly 83,000, 20% have a hit.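 Cell lines were cultured in 96-well plates, exposed to a single compound concentration, and assessed for percent growth 48 hours later.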 Unmarked numbers belong to inactive results. Activity calls are given as the source filed them. Rule for the calls: active = growth percent below 10; inactive = the rest.

Common to all, as to assay: NCI-60 one-dose screen, 48 h (100 = growth as untreated, 0 = no growth, -100 = all killed)
Holding throughout (settings): 10 µM unless noted

The subject of assay [1] is NCI-H23 lung.
Assay [2] deals with NCI-H226 lung.
For assay [3], the system named is NCI-H322M lung.
Assay [4] relates to HOP-62 NSCLC.
Assay [5] relates to NCI-H460 lung.
In assay [6] the test system is HOP-92 NSCLC.
Assay [7] relates to NCI-H522 lung.
Assay [8] relates to A549/ATCC NSCLC.
The subject of assay [9] is 786-0 renal.
Assay [10] has as its system COLO 205 colon.
Assay [11] concerns DU-145 prostate.
Assay [12] has as its system K-562 leukemia.
For assay [13], the system named is MALME-3M melanoma.
The subject of assay [14] is MDA-MB-231 breast.
The test system of assay [15] is RXF 393 renal.
The test system of assay [16] is SF-268 CNS.
The subject of assay [17] is SF-295 CNS.
Assay [18] has as its system SF-539 CNS.
Assay [19] deals with UACC-257 melanoma.
Assay [20] deals with M14 melanoma.

As for `CC(C)(C)c1ccc(C(=O)N/N=C/c2ccc(O)cc2O)cc1`, the growth is 19.1% in assay [1]; 12.1% in [2]; 26.8% in [3]; 17.9% in assay [4]; 0.52% (active) in assay [5]; 33.6% in assay [6]. Further, the growth was 33.4% in assay [7]; 11.8% in assay [8]; 19.7% in assay [9]; 14.7% in assay [10]; 24.5% in assay [11]; 14.2% in assay [12]. Moreover, the growth was 11.9% in [13]; 35.1% in assay [14]; -4% (active) in assay [15]; 19.9% in assay [16]; 16.6% in assay [17]; 11.2% in assay [18]. Further, the values for the growth in assay [19] and in [20] were 3.68% (active) and -10.3% (active), respectively.

Consider `COc1ccc(-c2cc(-c3cc(OC)ccc3OC)nc(SCC(C)=O)c2C#N)cc1`, for which the growth in assay [1] is 76.1%; in [2], 83.4%; in [3], 97.6%; in [4] it was 75.5%; in assay [5] it was 78.8%; in assay [6], 38.2%. For the same molecule, the growth was 54.9% in assay [7]; 49.4% in assay [8]; 75% in assay [9]; 78.2% in assay [10]; 73.7% in assay [11]; 72.2% in assay [12]. Also, the growth is 92% in assay [13]; 50.9% in assay [14]; -0.171% (active) in assay [15]; 65.8% in assay [16]; 58.5% in assay [17]; 64.9% in assay [18]. The figures for the growth in assay [19] and in assay [20] were 93.5% and 69.8%, respectively.

As for `COc1cc([C@@H](CCO)C[C@H](C)c2ccc3ccccc3c2)cc(OC)c1OC`, the growth in assay [1] is 54.6%; in assay [2], 56.4%; in assay [3], 46.7%; in assay [4] it was 40.6%; in [5], 17.3%; in [6], 30.8%. The growth was -7.95% (active) in [7]; 46.8% in assay [8]; 28% in assay [9]; 16.1% in assay [10]; 47.1% in [11]; 12.1% in assay [12]. The growth in assay [13] was 44.5%; in assay [14], 43.8%; in [15] it was 32.3%; in assay [16], 48.9%; in assay [17], 19.6%; in [18] it was 9.87% (active). Moreover, the growth in assay [19] is 60.6%; in [20] it was 15.5%.

`Cc1nn(C)c2ncnc(N/N=C/c3cccc(O)c3O)c12`: the growth in assay [1] was 20.8%; in [2] it was 42.7%; in assay [3], 14.7%; in [4], 4.24% (active); in assay [5], 2.65% (active); in assay [6] it was 23.3%. Besides, the growth in [7] was 19.9%; in assay [8] it was 20.9%; in assay [9], 2.11% (active); in assay [10], -3.31% (active); in assay [11], 18.1%; in assay [12] it was 12.7%. Further, the growth in assay [13] was -11.5% (active); in assay [14] it was 24.7%; in assay [15] it was 11%; in assay [16] it was 6.68% (active); in assay [17], 18.3%; in assay [18], 5.37% (active). In addition, the growth is 3.75% (active) in assay [19] and -48.5% (active) in [20].

In the case of `Cc1cccc(N=Nc2cccc(C)c2)c1`, the growth was 92.5% in assay [1]; 100% in [2]; 98.5% in assay [3]; 104% in [4]; 102% in assay [5]; 85.9% in assay [6]. The growth was 97.4% in assay [7]; 104% in [8]; 116% in assay [9]; 111% in [10]; 112% in assay [11]; 138% in [12]. The growth is 100% in assay [13]; 86.4% in [14]; 115% in assay [15]; 110% in [16]; 97.9% in assay [17]; 110% in assay [18]. Further, the growth was 113% in assay [19] and 108% in assay [20].

As for `COc1ccc2[nH]cc(-c3nonc3-c3c[nH]c4ccc(Br)cc34)c2c1`, the growth in assay [1] was 54.1%; in [2] it was 74.8%; in assay [3] it was 50.5%; in [4] it was 33.8%; in assay [5], 8.13% (active); in assay [6] it was 54%. Also, the growth in assay [7] is 8.48% (active); in [8], 35.3%; in [9], 61.4%; in assay [10], 32.1%; in assay [11], 43.8%; in assay [12] it was 7.68% (active). For the same molecule, the growth in assay [13] is 70.4%; in [14], 5.3% (active); in assay [15], 76.7%; in assay [16] it was 47%; in [17], 26.1%; in [18], 56.3%. Besides, the growth in assay [19] is 64.2%; in [20], 31.8%.

As for `CCOc1ccc(/C=C/C(=O)c2cccc(OCCCOc3cccc(C(=O)/C=C/c4ccc(OCC)cc4)c3)c2)cc1`, the growth in assay [1] is 83.9%; in [2], 73.8%; in assay [3], 84.5%; in [4], 107%; in assay [5] it was 65.4%; in assay [6] it was 91.6%. The growth in assay [7] was 74%; in assay [8], 85.4%; in [9] it was 100%; in [10], 116%; in assay [11], 82.8%; in assay [12], 69.9%. In addition, the growth in assay [13] is 100%; in assay [14], 83.3%; in [15] it was 105%; in assay [16], 85.3%; in [17], 76.4%; in assay [18], 110%. Besides, the growth in [19] is 82.7%; in assay [20], 69%.

The values are drawn from PubChem BioAssay (NCI).
